Experimental data published in PubChem BioAssay AID1159580 (chemical genetic matrix, 2015).
“And” between values parts separate entries of the source, which are not always exact repeats. Identical values can stand only once. Out of some 5,500 compounds screened, about 2,000 (36%) were called active. Another 18% or so got no clear call; they are omitted. No stated cut-off is given here; in the data, active means normalized growth mostly below about 0.91 (no sharp cut-off); inconclusive means no clear call, values can overlap the other calls; inactive means mostly above about 0.92. The list shows a part of the results.

Test: chemical genetic growth profiling, strain panel (AID 1159580);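 further: tested at 20 µM; growth read once vehicle control cultures reached saturation at 30 °C; 1 = growth at the plate median or of vehicle wells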
Conditions: S. cerevisiae deletion strains, growth OD

Measured: normalized growth

CCCCN(CCCC)CCCOC(=O)c1ccc(N)cc1
inactive: locus YAL013W, strain DEP1, stronger effect = lower value 1 | locus YAL021C, strain ccr4, stronger effect = lower value 0.992 | locus YAL026C, strain drs2, stronger effect = lower value 0.991 | locus YAL030W, strain snc1, stronger effect = lower value 0.996 | locus YBL061C, strain skt5, stronger effect = lower value 0.986 | locus YBR009C, strain hhf1, stronger effect = lower value 0.998 | locus YBR021W, strain FUR4, stronger effect = lower value 1.07 | locus YBR023C, strain chs3, stronger effect = lower value 0.99 | locus YBR171W, strain sec66, stronger effect = lower value 0.986 | locus YBR229C, strain ROT2, stronger effect = lower value 0.998 | locus YBR231C, strain swc5, stronger effect = lower value 1 | locus YBR279W, strain paf1, stronger effect = lower value 0.994 | locus YCL011C, strain gbp2, stronger effect = lower value 0.985 | locus YCL016C, strain dcc1, stronger effect = lower value 0.99 | locus YCL029C, strain bik1, stronger effect = lower value 0.982 | locus YCL061C, strain MRC1, stronger effect = lower value 0.987 | locus YCL069W, strain vba3, stronger effect = lower value 0.991 | locus YCR088W, strain abp1, stronger effect = lower value 0.985 | locus YDL005C, strain med2, stronger effect = lower value 0.994 | locus YDL035C, strain GPR1, stronger effect = lower value 0.998 | locus YDL040C, strain nat1, stronger effect = lower value 0.99 | locus YDL074C, strain BRE1, stronger effect = lower value 0.977 | locus YDL101C, strain DUN1, stronger effect = lower value 0.979 | locus YDL134C, strain PPH21, stronger effect = lower value 1 | locus YDL185W, strain tfp1, stronger effect = lower value 0.968 | locus YDL192W, strain arf1, stronger effect = lower value 0.994 | locus YDR001C, strain nth1, stronger effect = lower value 0.992 | locus YDR069C, strain doa4, stronger effect = lower value 0.99 | locus YDR101C, strain arx1, stronger effect = lower value 0.986 | locus YDR137W, strain rgp1, stronger effect = lower value 0.879 | locus YDR150W, strain NUM1, stronger effect = lower value 0.995 | locus YDR159W, strain sac3, stronger effect = lower value 0.989 | locus YDR162C, strain NBP2, stronger effect = lower value 0.984 | locus YDR195W, strain ref2 0.99 | locus YDR297W, strain sur2, stronger effect = lower value 0.993 | locus YDR318W, strain mcm21, stronger effect = lower value 0.992 | locus YDR334W, strain swr1, stronger effect = lower value 0.983 | locus YDR335W, strain msn5, stronger effect = lower value 0.989 | locus YDR388W, stronger effect = lower value 0.989 | locus YDR392W, strain spt3, stronger effect = lower value 0.983 | locus YDR502C, strain sam2, stronger effect = lower value 1.01 | locus YEL003W, strain gim4, stronger effect = lower value 0.986 | locus YEL037C, strain rad23, stronger effect = lower value 0.991 | locus YEL061C, strain CIN8 (second series), stronger effect = lower value 0.981 | locus YEL061C, strain CIN8, stronger effect = lower value 0.998 | locus YER015W, strain faa2, stronger effect = lower value 0.991 | locus YER016W, strain bim1, stronger effect = lower value 0.991 | locus YER110C, stronger effect = lower value 0.989 | locus YER111C, strain swi4, stronger effect = lower value 1 | locus YER155C, strain BEM2 (second series), stronger effect = lower value 0.984 | locus YER155C, strain BEM2, stronger effect = lower value 1 | locus YER167W, strain BCK2, stronger effect = lower value 0.995 | locus YFR010W, strain ubp6, stronger effect = lower value 0.99 | locus YGL078C, strain dbp3, stronger effect = lower value 0.992 | locus YGL086W, strain mad1, stronger effect = lower value 0.994 | locus YGL167C, strain pmr1, stronger effect = lower value 0.991 | locus YGL173C, strain kem1, stronger effect = lower value 0.983 | locus YGL227W, strain vid30, stronger effect = lower value 0.983 | locus YGL240W, strain doc1, stronger effect = lower value 1 | locus YGL248W, strain PDE1, stronger effect = lower value 1 | locus YGL253W, strain hxk2, stronger effect = lower value 0.991 | locus YGR078C, strain PAC10, stronger effect = lower value 0.97 | locus YGR135W, strain pre9, stronger effect = lower value 0.994 | locus YGR229C, strain SMI1, stronger effect = lower value 0.961 | locus YGR252W, strain gcn5, stronger effect = lower value 1.16 | locus YHR013C, strain ard1, stronger effect = lower value 0.961 | locus YHR027C, strain rpn1, stronger effect = lower value 0.991 | locus YHR030C, strain SLT2, stronger effect = lower value 0.965 | locus YHR079C, strain IRE1 (second series), stronger effect = lower value 0.977 | locus YHR079C, strain IRE1, stronger effect = lower value 0.973 | locus YHR094C, strain hxt1, stronger effect = lower value 0.985 | locus YHR129C, strain ARP1, stronger effect = lower value 0.989 | locus YHR142W, strain chs7, stronger effect = lower value 0.992 | locus YHR200W, strain rpn10, stronger effect = lower value 0.996 | locus YIL066C, strain RNR3, stronger effect = lower value 0.991 | locus YIL073C, strain SPO22, stronger effect = lower value 0.937 | locus YIL125W, strain kgd1, stronger effect = lower value 0.987 | locus YIR030C, strain dcg1, stronger effect = lower value 0.997 | locus YJL092W, strain hpr5, stronger effect = lower value 0.986 | locus YJL095W, strain BCK1 (second series), stronger effect = lower value 0.993 | locus YJL095W, strain BCK1, stronger effect = lower value 0.967 and 0.982 | locus YJL115W, strain asf1, stronger effect = lower value 0.993 | locus YJL129C, strain trk1, stronger effect = lower value 1 | locus YJL134W, strain LCB3, stronger effect = lower value 0.993 | locus YJL154C, strain vps35, stronger effect = lower value 0.987 | locus YJL164C, strain tpk1, stronger effect = lower value 0.964 | locus YJL166W, strain qcr8, stronger effect = lower value 0.996 | locus YJL168C, strain set2, stronger effect = lower value 0.988 | locus YJL187C, strain SWE1 (second series), stronger effect = lower value 0.962 | locus YJL187C, strain SWE1, stronger effect = lower value 0.992 | locus YJR043C, strain POL32, stronger effect = lower value 0.993 | locus YJR066W, strain TOR1, stronger effect = lower value 0.95
